From PubChem
UHRF1 binding – UHRF1 methylated DNA binding inhibitors, primary screen, counter-screen for MBD2 inhibitor project, biochemical, TR-FRET, human UHRF1, single concentration | E3 ubiquitin-protein ligase UHRF1 (Homo sapiens), Q96T88 | UHRF1 binding to methylated oligo | inhibition, % at 4.4 µM | actives 0.75% (n = 370,000) | AID 687016, 2013; in the data active means inhibition above about 21%;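 further: UHRF1 SRA domain binding a hemimethylated CpG hairpin DNA probe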
Target sequence (Q96T88 whole entry, looked up, the tested form may be a part): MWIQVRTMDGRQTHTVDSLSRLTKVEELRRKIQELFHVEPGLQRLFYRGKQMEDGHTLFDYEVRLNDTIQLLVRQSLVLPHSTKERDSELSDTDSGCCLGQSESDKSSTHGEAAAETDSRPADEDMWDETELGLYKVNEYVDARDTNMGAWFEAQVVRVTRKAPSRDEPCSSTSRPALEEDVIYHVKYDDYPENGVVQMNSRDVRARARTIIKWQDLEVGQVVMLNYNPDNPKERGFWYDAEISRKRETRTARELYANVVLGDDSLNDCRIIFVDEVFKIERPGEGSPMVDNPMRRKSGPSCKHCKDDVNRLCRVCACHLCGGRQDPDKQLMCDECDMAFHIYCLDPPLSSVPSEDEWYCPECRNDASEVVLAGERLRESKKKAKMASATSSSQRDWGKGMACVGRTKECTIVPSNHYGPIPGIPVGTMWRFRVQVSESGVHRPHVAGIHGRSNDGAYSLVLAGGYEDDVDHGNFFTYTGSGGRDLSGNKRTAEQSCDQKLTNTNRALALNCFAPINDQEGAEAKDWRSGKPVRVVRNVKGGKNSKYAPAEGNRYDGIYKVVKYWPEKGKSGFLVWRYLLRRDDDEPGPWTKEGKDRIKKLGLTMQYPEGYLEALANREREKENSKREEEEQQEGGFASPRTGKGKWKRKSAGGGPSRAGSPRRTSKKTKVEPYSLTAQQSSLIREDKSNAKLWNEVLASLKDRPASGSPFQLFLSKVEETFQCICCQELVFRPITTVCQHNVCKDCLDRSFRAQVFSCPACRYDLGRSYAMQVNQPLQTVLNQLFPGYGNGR
TCR CD3 inh – inhibitors of human TCR-CD3 interaction, primary screen, biochemical, fluorescence, TAMRA-labeled TCR probe. actives 0.37% (n = 360,000). T-cell receptor (TCR). inhibition, % at 9.4 µM; in the data active means inhibition above about 19%;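 further: recombinant mutant TCR 2C K166C tagged with TAMRA read by polarization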
LEDGF integ inh – blockers of LEDGF/p75-dependent integrase strand transfer – biochemical, TR-FRET, high throughput, primary screen; HIV-1 integrase (with human LEDGF/p75); TR-FRET IN-LEDGF/p75 DNA integration, Eu/Cy5; inhibition, % at 3.7 µM; actives 0.64% (n = 370,000);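 active means inhibition above the screen-wide mean plus 3 SD, cut at about 13% in these data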;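 further: signal is the Cy5 over europium emission ratio at 671 and 618 nm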
Rin1-Abl PPI inh – inhibitors of Rin1-Abl protein binding, primary screen, biochemical, TR-FRET. inhibition, % at 7.35 µM. AID 588664, 2011. actives 0.4% (n = 360,000). Tyrosine-protein kinase ABL1 (Homo sapiens) + Ras and Rab interactor 1 (Homo sapiens), …; in the data active means inhibition above about 5%, passing the limit was not always enough
MBD2 DNA inh – inhibitors of MBD2 binding to methylated DNA, primary screen, biochemical, TR-FRET, DNA-binding domain, human; actives 0.31% (n = 370,000); inhibition, % at 4.4 µM; MBD2 binding to methylated oligonucleotide; Methyl-CpG-binding domain protein 2 (Homo sapiens), Q9UBB5; in the data active means inhibition above about 13%
IN multimer act – HIV-1 IN multimer formation enhancers, counter-screen for LEDGF/p75 integration inhibitor project, biochemical, TR-FRET; shares compounds with LEDGF integ inh; TR-FRET HIV-1 integrase multimerization; activation, % at 7.7 µM; actives 17% (n = 2,000); AID 1053131, 2014; in the data active means activation above about 8.9%
TR-FRET interf – TR-FRET optical interference artefacts, confirmation, artefact control for LEDGF/p75-dependent integration inhibitor project, biochemical, HIV-1 IN multimerization; shares compounds with LEDGF integ inh; TR-FRET optical interference counterscreen; inhibition, % at 7.7 µM; 2,000 tested, under 10 active;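 active means inhibition above the mean over all tested compounds plus 3 SD, which no compound reached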
LEDGF integ conf – inhibitors of HIV-1 IN-LEDGF/p75 DNA integration, confirmation, biochemical, TR-FRET | shares compounds with LEDGF integ inh | inhibition, % at 3.7 µM | actives 36% (n = 2,000) | AID 1053136, 2014 | TR-FRET LEDGF/p75-dependent HIV-1 integration; in the data active means inhibition above about 14%
Large screens that a line does not name were inactive (follow-up assays come after a bar, where shown). An excerpt weighted towards active compounds, which were near 2% of everything screened.

Cc1cc(NC(=O)CSc2nnc(-c3ccncc3)n2Cc2ccccc2)n(-c2ccccc2)n1	LEDGF integ inh 70 | IN multimer act inactive | TR-FRET interf inactive | LEDGF integ conf inactive
Cc1nc(CN2CCC(c3ccccc3)CC2)cc(=O)[nH]1	none
O=S1(=O)CC(N2CCN(CCO)CC2)CN1Cc1ccccc1 (stereo not drawn)	LEDGF integ inh 35 | IN multimer act inactive | TR-FRET interf inactive | LEDGF integ conf inactive
CC(C)CSc1nnc(-c2ccco2)n1C	LEDGF integ inh 23 (no result: TCR CD3 inh, Rin1-Abl PPI inh) | IN multimer act inactive | TR-FRET interf inactive | LEDGF integ conf inactive
NC(c1csc(Nc2cc(Oc3ccccc3)ncn2)n1)C1CCCCC1 (stereo not drawn)	LEDGF integ inh 13 | IN multimer act inactive | TR-FRET interf inactive | LEDGF integ conf inactive
COc1cc(NC(C)CCCN)c2ncccc2c1 (stereo not drawn)	LEDGF integ inh 35 | IN multimer act inactive | TR-FRET interf inactive | LEDGF integ conf 31
OC(c1cccnc1)c1nc(/C=C/c2ccc(C(F)(F)F)cc2)cs1 (stereo not drawn)	none
O=C(CCC(=O)c1ccccc1)Nc1ccccc1	LEDGF integ inh 14 | IN multimer act inactive | TR-FRET interf inactive | LEDGF integ conf inactive
CCC(=O)Nc1nnc(S(=O)(=O)N2CCCCCC2)s1	none
Cn1ncc([N+](=O)[O-])c1C(=O)Nc1ccc(-c2nc3ccccc3o2)cc1	LEDGF integ inh 34.6 | IN multimer act inactive | TR-FRET interf inactive | LEDGF integ conf inactive
CC(C(=O)N1CCCCC1)N1C(=O)c2ccccc2C1=O (stereo not drawn)	none
Cc1sc2nc(SCC(=O)OC(C)C)n(C)c(=O)c2c1C	none
CCOC(=O)C1=C(N)n2c(s/c(=C\c3ccco3)c2=O)=C(C(=O)OCC)C1c1ccco1 (stereo not drawn)	none (no result: UHRF1 binding, TCR CD3 inh, LEDGF integ inh, MBD2 DNA inh)
C=CCN1CCN(C(c2ccccc2)c2nnnn2CCC(C)C)CC1 (stereo not drawn)	LEDGF integ inh 56.0 | IN multimer act inactive | TR-FRET interf inactive | LEDGF integ conf inactive
CN(C)CC(=O)N[C@@H]1C=C[C@@H](CC(=O)NCCN2CCCCC2)O[C@@H]1CO	LEDGF integ inh 28 (no result: Rin1-Abl PPI inh) | IN multimer act inactive | TR-FRET interf inactive | LEDGF integ conf inactive
CC(C)(CC(=O)O)CC(=O)N1CCN(c2nc3cc(Cl)ccc3s2)CC1	none (no result: UHRF1 binding, TCR CD3 inh, LEDGF integ inh, MBD2 DNA inh)
Cc1ccc(-c2nc(NCc3ccc(F)cc3)n(S(C)(=O)=O)n2)cc1	LEDGF integ inh 13.7 | IN multimer act inactive | TR-FRET interf inactive | LEDGF integ conf inactive
COc1ccc(-c2ccc(C(=O)Nc3cccc(NS(C)(=O)=O)c3)c3occc23)c(C)c1	LEDGF integ inh 16 | IN multimer act inactive | TR-FRET interf inactive | LEDGF integ conf inactive
O=c1[nH]c2cc3c(cc2cc1CN(Cc1cccnc1)Cc1nnnn1Cc1ccco1)OCCO3	UHRF1 binding 34, LEDGF integ inh 39 | IN multimer act 14 | TR-FRET interf inactive | LEDGF integ conf 28
COc1ccc(NC(=O)Nc2c[nH]c(=O)[nH]c2=O)cc1	none
CCC(=O)Nc1nnc(-c2ccncc2)s1	none
CC(=O)c1sc(NCc2ccccc2)nc1C	LEDGF integ inh 28.6 | IN multimer act inactive | TR-FRET interf inactive | LEDGF integ conf inactive
Cc1nnc(N/N=C/c2cc([N+](=O)[O-])c(N3CCC(C)CC3)cc2N2CCC(C)CC2)n1N	LEDGF integ inh 51.6 | IN multimer act inactive | TR-FRET interf inactive | LEDGF integ conf inactive
CCc1nnc(NC(=O)C2CSC3(C)CCC(=O)N23)s1 (stereo not drawn)	none
C[C@@H]1COc2cc(N3CCSCC3)ccc2S(=O)(=O)N1C	none (no result: TCR CD3 inh, Rin1-Abl PPI inh)
COCc1cc(=O)[nH]c(Nc2nc3ccccc3o2)n1	none
Cn1cc(Cl)c(-c2n[nH]c(=S)n2-c2ccc(F)cc2)n1	LEDGF integ inh 28 | IN multimer act inactive | TR-FRET interf inactive | LEDGF integ conf inactive
O=C(Nc1ccc(Br)cc1)C1Cc2ccccc2O/C1=N\O (stereo not drawn)	none
CC1(C)CC(=O)C(C(C2=C(O)CC(C)(C)CC2=O)c2ccc([N+](=O)[O-])cc2)C(=O)C1 (stereo not drawn)	LEDGF integ inh 40 | IN multimer act inactive | TR-FRET interf inactive | LEDGF integ conf inactive
Cc1ccc(C(=O)OC(C(=O)O)C(OC(=O)c2ccc(C)cc2)C(=O)O)cc1 (stereo not drawn)	none
CC(C)[C@H](NC(=O)C1(c2ccccc2)CCN(C(=O)OC(C)(C)C)CC1)C(=O)O	none
CC(=O)c1cccc(-c2ccc3c(c2)C(C)(Cc2ccc(S(C)(=O)=O)cc2)C(=O)N3)c1 (stereo not drawn)	LEDGF integ inh 48 | IN multimer act inactive | TR-FRET interf inactive | LEDGF integ conf inactive
Clc1cccc(-c2ccc(C=Nc3ccc(N4CCOCC4)cc3)o2)c1Cl	LEDGF integ inh 24 | IN multimer act inactive | TR-FRET interf inactive | LEDGF integ conf inactive
Cc1cc(/C=C2\SC(=S)NC2=O)c(C)[nH]1	LEDGF integ inh 34 | IN multimer act 12 | TR-FRET interf inactive | LEDGF integ conf inactive
C=C(C)c1cccc(C(C)(C)NC(=O)N2CCN(CC)CC2)c1	none
COc1ccc(CN2C(=O)c3cccnc3C2Nc2cc(Cl)ccc2OC)cc1 (stereo not drawn)	LEDGF integ inh 15 | IN multimer act inactive | TR-FRET interf inactive | LEDGF integ conf 23
Cc1cccc(NC(=S)N(CCN(C)C)C(C)c2ccccn2)c1 (stereo not drawn)	LEDGF integ inh 92 | IN multimer act inactive | TR-FRET interf inactive | LEDGF integ conf inactive
O=[N+]([O-])c1ccc(O)c(C=Nc2cccc3ncccc23)c1	LEDGF integ inh 20 | IN multimer act inactive | TR-FRET interf inactive | LEDGF integ conf inactive
Cc1onc(-c2c(F)cccc2Cl)c1C(=O)Nc1cccc(S(=O)(=O)N2CCOCC2)c1	none
[O-][n+]1c2ccccc2c2n1CCN1CCOC21c1ccc(Cl)cc1 (stereo not drawn)	none
